Source: PubChem BioAssay (several laboratories)
A3A deaminase: human APOBEC3A DNA deaminase inhibition | recombinant A3A, FAM/TAMRA ssDNA deamination fluorescence | inhibition, % at 20 µM | 330,000 tested, 0.41% active;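 active = at least 40% inhibition at 20 µM here, with at most 30% in a related deaminase screen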;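 note: plate controls were A3A with DMSO for no effect and wells lacking A3A enzyme for full effect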
Target sequence (P31941 whole entry, looked up): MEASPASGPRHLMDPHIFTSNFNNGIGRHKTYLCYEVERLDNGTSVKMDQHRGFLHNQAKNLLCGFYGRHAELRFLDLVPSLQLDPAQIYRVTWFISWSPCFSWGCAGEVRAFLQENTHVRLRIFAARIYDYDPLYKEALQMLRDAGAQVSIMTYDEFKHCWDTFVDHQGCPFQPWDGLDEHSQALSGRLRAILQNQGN
rCAG binder: binds r(CAG) RNA repeats. AID 651821. r(CAG) RNA repeat, TO-PRO-1 dye displacement fluorescence. 370,000 tested, 1.3% active. inhibition, % at 3 µM;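 active = inhibition above the plate cutoff, the mean of all test compounds on that plate plus 3 SD, cut at about 35% in these data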;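 note: 0% = DMSO alone and 100% = 100 µM mitoxantrone as full dye displacement; higher means more dye released from RNA so lower well fluorescence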
aDG glyco act: increases alpha dystroglycan glycosylation; Pro5-aDG cells, alpha-DG glycosylation AlphaScreen (IIH6); 0% Pro5, 100% B10-LARGE cell signal; activation, % at 10 µM; 360,000 tested, 0.22% active; AID 624168;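 active = activation of at least 8% versus controls, or a plate z-score of at least 8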;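 note: Pro5 are CHO cells carrying HIG-tagged alpha-DG that lacks glycosylation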
PHOSPHO1 inh: inhibitors of human PHOSPHO1 phosphatase; Q8TCT1; 290,000 tested, 1.1% active; recombinant PHOSPHO1, absorbance phosphatase assay; inhibition, % at 13.3 µM; in the data active = inhibition above about 60%
A3G deaminase: inhibitors of human APOBEC3G DNA deaminase; 330,000 tested, 0.28% active; Q9HC16; recombinant A3G, ssDNA deamination FAM/TAMRA fluorescence; AID 493012; inhibition, % at 20 µM;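 active = inhibition of at least 40% at 20 µM, with no more than 30% in the related APOBEC3A deaminase screen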;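 note: plate controls were DMSO wells with A3G for no effect and wells lacking A3G enzyme for full effect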
ALR inh: inhibitors of human sulfhydryl oxidase ALR; P55789; purified ALR, DTT oxidation, H2O2 HRP-luminol luminescence; inhibition, % (no concentration beside the values); 290,000 tested, 3.8% active;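 active = mean replicate inhibition above about 79%, with every replicate also reaching it, limit read from the data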
Target sequence (P55789 whole entry, looked up): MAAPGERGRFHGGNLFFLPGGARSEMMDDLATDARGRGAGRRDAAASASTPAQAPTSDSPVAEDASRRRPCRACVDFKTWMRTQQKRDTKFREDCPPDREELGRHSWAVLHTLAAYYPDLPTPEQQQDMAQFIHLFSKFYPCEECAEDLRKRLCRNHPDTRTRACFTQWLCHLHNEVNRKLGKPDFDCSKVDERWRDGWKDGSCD
* = called active by the depositor; / = not tested or not shown. Only some compounds are listed: those with a hit (about 5.4% of all), similar ones and a draw of the others.

SMILES	A3A deaminase	rCAG binder	aDG glyco act	PHOSPHO1 inh	A3G deaminase	ALR inh
CC(=O)N1CCc2cc(Br)c(S(=O)(=O)NCc3ccc(Cl)cc3)cc21	/	2	/	/	/	/
Cn1c(SCC(=O)NCc2ccccc2)ncc(C(=O)Nc2ccccc2)c1=O	-2	11	1	/	-3	0
Cc1ccc(-c2nc(CSCC(=O)NCC3CCCO3)c(C)o2)cc1 (configuration not stated)	-1	-5	0	19	0	95*
CCOC(=O)N[C@@H](Cc1cccnc1)C(=O)N1CCC[C@H]1C(=O)NCCc1ccccc1Cl	/	1	/	/	/	/
c1ccc(-c2nc(N3CCOCC3)cc(N3CCOCC3)n2)cc1	1	-7	0	38	-5	0
COC(=O)[C@H](C(C)C)N(CCCc1cn(CC2CCCCC2)nn1)S(=O)(=O)c1ccccc1Br	/	3	/	/	/	/
O=C(c1ccc(CS(=O)(=O)c2ccc(Br)cc2)o1)N1CCCC1	-2	0	0	-13	-8	96*
O=C(NCc1cccc(Br)c1)C1CC2Cn3c(nc4ccccc43)C2N1c1ccccc1 (configuration not stated)	7	3	1	/	10	77*
N#C/C(=C\c1cccc([N+](=O)[O-])c1)C(=O)Nc1cccnc1	1	1	0	-5	-10	97*
O=C(NNC(=O)c1ccccc1O)c1ccc(Cl)c(S(=O)(=O)N2CCCCC2)c1	2	19	0	/	1	97*
CC1CCCCC1NC(=O)COC(=O)c1c2c(nc3ccccc13)/C(=C\c1ccco1)CC2 (configuration not stated)	/	54*	0	/	/	/
OCCN=Cc1c(O)[nH]c2ccccc12	0	0	0	28	0	99*
COc1cc(/C=C/c2[nH]c(=O)[nH]c(=O)c2[N+](=O)[O-])cc(OC)c1O	-5	7	0	29	-2	95*
Cc1cc(C)cc(C(=O)OCCN2CCN(C3CN(Cc4cn(Cc5ccc([N+](=O)[O-])cc5)nn4)S(=O)(=O)C3)CC2)c1 (configuration not stated)	/	8	/	/	/	/
O=C(CN1CCCCCC1)Nc1ccc(F)c(F)c1F	-2	3	0	-60	-7	-11
COc1nccnc1NS(=O)(=O)c1ccc(NC(=S)NC(=O)c2ccccc2)cc1	-5	12	0	14	-6	87*
O=C(Nc1ccccc1N1CCCC1)c1cccnc1	-3	-1	0	2	-2	98*
O=C1CCc2cc(S(=O)(=O)NC(Cc3ccccc3)C(=O)NC3CCCCC3)ccc2N1 (configuration not stated)	-1	1	0	0	0	8
COc1ccc(OC)c(S(=O)(=O)Nc2ccc(O)c(Sc3ncn[nH]3)c2)c1	1	/	0	20	-1	99*
CCOc1ccc(-n2ccc(=O)c(C(=O)Nc3ccc(S(=O)(=O)Nc4nccs4)cc3)n2)cc1	0	68*	0	45	8	2
CCc1ccccc1NC(=S)Nn1cnnc1	-1	0	0	61*	0	9
CCC1CC2(C)NC(=O)c3c(sc4c3CC(C)(C)OC4)N2C1=O (configuration not stated)	-3	-4	0	84*	15	/
CCCNC(=O)C1(C)CCN1C(=O)c1ccccc1CCc1ccccc1 (configuration not stated)	/	0	0	/	/	/
Cc1ccc(C2(CCNCc3ccc(N(C)C)cc3)CCOC(C(C)C)C2)cc1 (configuration not stated)	3	12	4	64*	-12	/
Cc1cccc(NC(=O)c2ccc(F)c(S(=O)(=O)N3CCC4(CC3)OCCO4)c2)c1	1	0	0	65*	0	-6
SMILES	A3A deaminase	rCAG binder	aDG glyco act	PHOSPHO1 inh	A3G deaminase	ALR inh
O=C(NCC1CC1)c1csc([C@@H]2O[C@H](CO)[C@H](O)[C@H](O)[C@H]2O)n1	/	1	0	/	/	/
Cc1nc2ccccc2c(=O)n1/N=C/c1ccc(N(C)C)cc1	0	-1	0	-17	0	0
N#Cc1cc(-c2ccccc2)oc1/N=C/c1ccccc1O	2	-2	0	-34	1	97*
CCCCCCCCN1C(=O)[C@@H](CC(=O)N2CCN(C(=O)C3CC3)CC2)C[C@@]2(C(=O)OC)C1=C[C@H](COCc1ccccc1)O[C@@H]2C	/	5	/	/	/	/
O=C(NCc1ccc2c(c1)OCO2)c1ccc(CS(=O)Cc2cccc(Cl)c2)o1 (configuration not stated)	-9	-2	0	50	-7	94*
O=C(C[C@H]1CC[C@H]2[C@@H](COC[C@@H](O)CN2Cc2cc(F)ccc2F)O1)NCc1ccc(Cl)cc1	/	-1	0	/	/	/
CCN(CC)c1ccc(N2C(=NC(=O)C3CCCO3)SC3CS(=O)(=O)CC32)cc1 (configuration not stated)	-6	-3	0	17	-6	99*
COC(=O)C1=C(C(=O)OC)SC(=C2C(=S)C(C)(C)N(C(=O)C3CC3)c3ccccc32)S1	5	-2	0	79*	5	-3
COCc1cccc(-c2csc(C(C)(NC(C)=O)c3ccccc3)n2)c1 (configuration not stated)	/	2	0	/	/	/
O=C(CSc1nncc2ccccc12)Nc1ccc(C(=O)O)cc1	-4	2	0	10	-1	100*
Cc1ccc(-c2nc(CSCC(=O)N3CCCC3)c(C)o2)cc1	-3	-3	0	28	-5	99*
O=C(O)CCC(=O)Nc1ccc2c(c1)Cc1cc(NC(=O)CCC(=O)O)ccc1-2	-2	3	0	/	-7	99*
O=C(OCC(=O)N1CCN(c2ccccc2)CC1)c1ccc(Cl)nc1	-1	-3	0	/	-3	97*
COc1ccccc1C(=O)NNC(=O)c1cccc(Cl)c1	0	3	1	-3	-3	-14
CCOc1ccc2nc(N3C(=O)C(O)=C(C(=O)c4ccco4)C3c3ccco3)sc2c1 (configuration not stated)	32	22	0	/	12	6
O=C(CSc1nnnn1Cc1ccccc1)Nc1cccc(F)c1	-2	2	0	40	-9	/
CCOC(=O)c1csc(NC(=O)C2CCCN(S(=O)(=O)c3ccc(Br)s3)C2)n1 (configuration not stated)	/	1	/	/	/	/
CCN(CC)c1ccc(/C=N/NC(=O)OC)c(O)c1	-5	-2	0	19	-4	98*
CCN1CCCC1CNC(=O)CCc1nnc(CCC2CCCCC2)o1 (configuration not stated)	0	-6	0	45	-4	100*
NC(=NCc1ccccc1)NC(=O)OCc1ccccc1	/	1	/	/	/	/
COc1ccc(NS(=O)(=O)c2ccc(N3CCCC3)c(N)c2)cc1	-4	9	2	32	-3	92*
CCCOc1ccc(C(=O)NC(=S)NNC(=O)c2c(-c3ccccc3)noc2C)cc1	-2	19	1	-96	5	100*
CCn1c(SCC(=O)Nc2ccc(C)cc2)nc(O)cc1=O	0	14	0	56	-3	99*
Fc1ccc(-c2n[nH]c(=S)n2CC2CCCO2)cc1 (configuration not stated)	0	-1	0	88*	36	-1
CCc1ccc(-c2nc(CN3CCC(C(=O)NCc4ccc(F)cc4)CC3)c(C)o2)cc1	-3	-5	5	9	-6	-6
